{
  "source": "PubChem BioAssay (NCI)",
  "note": "Compounds without any hit were thinned out: in the full panel of roughly 83,000, 20% have a hit.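 Results are percent growth after 48 hours of single-concentration exposure. 100 means growth as in untreated cells, lower positive values show inhibition; negative values down to -100 show cell death.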 Active and inactive are the calls of the source.",
  "data": [
    {"system": "HCT-15 colon", "assay": "NCI-60 one-dose screen, 48 h (100 = growth as untreated, 0 = no growth, -100 = all killed)", "conditions": "10 µM unless noted", "protocol": "Growth inhibition of the HCT-15 human tumor cell line is measured as a screen for anti-cancer activity. Cells are grown in 96 well plates and exposed to the test compound for 48 hours. Compounds are tested at a single concentration, which is 10^-5 M for most compounds. The reported endpoint is percent growth (GI% or GIPRCNT), where numbers from 0 - 100% represent growth inhibition, and numbers from -100% - 0 represent cell death. For example, a value of 40 represents 60% growth inhibition. A value of 0 means no net growth occurred over the course of the experiment. A value of -40 indicates 40% of cells at the beginning of the experiment died by the end of the experiment. A value of -100 means all cells are dead at the end of the experiment.\nNCI-60 Human Tumor Cell Lines Screen was performed using the standard one-dose NCI protocol, which is described in more detail at https://dtp.cancer.gov/discovery_development/nci-60/default.htm.\nCompounds with GIPRCNT values below 10 were considered active. Activity score was based on GIPRCNT using the following formula: […]\nScore is 0 for GIPRCNT values of 100 or above, 50 for GIPRCNT values of 0, and 100 for GIPRCNT values of -100.", "values": [
      {"molecule": "CN(C)c1ccc(C2CC(c3ccccc3)=NN2/C=C2\\SC(=O)NC2=O)cc1", "note": "(stereo not given)", "growth": "85.9% (inactive)"},
      {"molecule": "COc1cc(OC)c(C(=O)/C=C/c2ccc(C(F)(F)F)cc2)c(OC)c1", "growth": "29.4% (inactive)"},
      {"molecule": "O=C(Nc1cc(C(F)(F)F)cc(C(F)(F)F)c1)Nc1ccc(OCc2nnc(-c3ccc(Cl)cc3)o2)c(F)c1", "growth": "13.6% (inactive)"},
      {"molecule": "CC(C)C[C@H](NC(=O)Cn1ccc(NCc2ccccc2)cc1=O)B(O)O", "growth": "23.5% (inactive)"},
      {"molecule": "O=C(/C=C/CN1CCCCC1)Nc1cc2c(Nc3ccc(F)c(Cl)c3F)ncnc2cc1OCCOC(F)F", "growth": "7.81% (active)"},
      {"molecule": "CC(C)CCN(CCCNc1c2c(nc3ccccc13)CCCC2)CCC(C)C", "growth": "72.9% (inactive)"},
      {"molecule": "COc1cc(Cn2c(-c3nonc3N)nc3ccccc32)ccc1C", "growth": "19.5% (inactive)"},
      {"molecule": "Cc1ccc(C2=NN(c3ccc(S(N)(=O)=O)cc3)C(c3cn(-c4ccccc4)nc3-c3ccccc3)C2)cc1", "note": "(stereo not given)", "growth": "74.3% (inactive)"},
      {"molecule": "O=C(/C=C/CN1CCOCC1)Nc1cc2c(Nc3ccc(F)c(Cl)c3F)ncnc2cc1OCCOC(F)F", "growth": "38.1% (inactive)"},
      {"molecule": "COc1cc(NS(C)(=O)=O)ccc1Nc1c2ccc([N+](=O)[O-])cc2nc2c(C)cccc12", "growth": "12.4% (inactive)"},
      {"molecule": "Cc1nc(Nc2cccnc2)sc1C(=O)/C=C/c1ccc(F)cc1", "growth": "20.4% (inactive)"},
      {"molecule": "Cc1nc2scc(-c3ccccc3)n2c(=O)c1CCO", "growth": "96.1% (inactive)"},
      {"molecule": "C=C1C(=O)O[C@H]2[C@H]1CC/C(Cn1cc(-c3ccc(N)cc3)nn1)=C\\CC[C@@]1(C)O[C@@H]21", "growth": "-46.9% (active)"},
      {"molecule": "COc1cc(-c2csc(NC(=O)Nc3ccc(Cl)cc3Cl)n2)cc(OC)c1OC", "growth": "23% (inactive)"},
      {"molecule": "COc1ccc2c(c1)C(C)Cc1c(N(C)C)ncnc1N2C", "note": "(stereo not given)", "growth": "23.7% (inactive)"},
      {"molecule": "COC(=O)CC/C(C)=N\\Nc1ccc([N+](=O)[O-])cc1", "growth": "34.8% (inactive)"},
      {"molecule": "NS(=O)(=O)c1ccc(NCC(=O)Nc2ccc(-c3nc4ccccc4s3)cc2)cc1", "growth": "46.6% (inactive)"},
      {"molecule": "NCCSC(c1ccccc1)(c1ccccc1)c1ccccc1", "growth": "24.9% (inactive)"},
      {"molecule": "CN1CCN(c2ccc3cc(-c4nc5ccccc5[nH]4)c(=O)oc3c2)CC1", "growth": "91% (inactive)"},
      {"molecule": "COc1cc(OC)cc(-c2n[nH]nc2-c2ccc3c(c2)OCO3)c1", "growth": "25.7% (inactive)"},
      {"molecule": "CN(C)c1ncc(-c2ccc(C(F)(F)F)cc2)c(NC2CCCCCC2)n1", "growth": "77.4% (inactive)"},
      {"molecule": "COc1ccc(C(=O)c2cc(OC)c(OC)c(OC)c2)cc1/C=C/C(=O)c1ccc(O)cc1", "growth": "-29.5% (active)"},
      {"molecule": "COc1cc(Cn2c(SCC(=O)Nc3cc(OC)c(OC)c(OC)c3)nc3ccccc3c2=O)cc(OC)c1OC", "growth": "89.9% (inactive)"},
      {"molecule": "COc1cc(C2C=C(C)N=C3SC=C(C)N32)cc(OC)c1OC", "note": "(stereo not given)", "growth": "-20.4% (active)"},
      {"molecule": "COc1ccc(OC)c(C(=O)c2oc3ccc(Br)cc3c2N)c1", "growth": "24.2% (inactive)"},
      {"molecule": "Clc1ccc(/C=C/c2nc(N3CCOCC3)c3nc(Cl)c(Cl)cc3n2)cc1", "growth": "94.3% (inactive)"},
      {"molecule": "O=C1CCC(=O)N1Cc1ccccc1", "growth": "99.9% (inactive)"},
      {"molecule": "Cc1cc(C)c(NC(=O)c2sc3nc4c(cc3c2N)CN(Cc2ccccc2)CC4)c(C)c1", "growth": "21.7% (inactive)"},
      {"molecule": "O=c1cc(C2NCCc3c2[nH]c2ccccc32)c2c(ccc3ccccc32)o1", "note": "(stereo not given)", "growth": "44.5% (inactive)"},
      {"molecule": "C=C1C(=O)O[C@H]2[C@H]1CC/C(COC(=O)NCc1cc(OC)cc(OC)c1)=C\\CC[C@@]1(C)O[C@@H]21", "growth": "1.86% (active)"},
      {"molecule": "Cn1cc(C=O)c2ccccc21", "growth": "103% (inactive)"},
      {"molecule": "Clc1cccc(Cl)c1Cn1c(-c2cncs2)nc2ccccc21", "growth": "79.5% (inactive)"},
      {"molecule": "COc1cc(CCn2nnc3c(NCCCCO)ncnc32)cc(OC)c1", "growth": "102% (inactive)"},
      {"molecule": "O=C(Nc1ccccc1)OCC1OCOC(COC(=O)Nc2ccccc2)C1OC(=O)Nc1ccccc1", "note": "(stereo not given)", "growth": "51.7% (inactive)"},
      {"molecule": "C=C1C(=O)O[C@H]2[C@H]1CC/C(COC(=O)NCCc1ccc(OC)cc1)=C\\CC[C@@]1(C)O[C@@H]21", "growth": "-7.21% (active)"},
      {"molecule": "Cn1c(-c2nonc2NC(=O)c2ccc(F)cc2)nc2ccccc21", "growth": "103% (inactive)"},
      {"molecule": "CC(=O)Oc1cccc(OC(C)=O)c1OC(C)=O", "growth": "101% (inactive)"},
      {"molecule": "C=C1C(=O)O[C@H]2[C@H]1CC/C(COC(=O)NCCc1cccc(OC)c1)=C\\CC[C@@]1(C)O[C@@H]21", "growth": "5.34% (active)"},
      {"molecule": "NC(=O)NNC(=O)c1ccccc1", "growth": "97.6% (inactive)"},
      {"molecule": "COc1ncc(-c2ccc3ncnc(Nc4cccc(Cl)c4)c3c2)cc1NS(=O)(=O)CCN1CCOCC1", "growth": "6.62% (active)"}
    ]}
  ]
}
